Results taken from PubChem BioAssay (NCI).
Compounds without any hit were thinned out: in the full panel of roughly 83,000, 20% have a hit.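 Growth was measured after 48 h exposure to one concentration of compound in 96-well plates. Values under 10 count as active.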 Active and inactive are the calls of the source.

Assays:
Test in all cases: NCI-60 one-dose screen, 48 h (100 = growth as untreated, 0 = no growth, -100 = all killed)
Conditions in all cases: 10 µM unless noted
DU-145 prostate = system: DU-145 prostate
K-562 leukemia = system: K-562 leukemia
MALME-3M melanoma = system: MALME-3M melanoma
MDA-MB-231 breast = system: MDA-MB-231 breast
RXF 393 renal = system: RXF 393 renal
SF-268 CNS = system: SF-268 CNS
SF-295 CNS = system: SF-295 CNS
SF-539 CNS = system: SF-539 CNS
UACC-257 melanoma = system: UACC-257 melanoma
M14 melanoma = system: M14 melanoma
HCT-15 colon = system: HCT-15 colon
HT29 colon = system: HT29 colon
SNB-75 CNS = system: SNB-75 CNS
SNB-19 CNS = system: SNB-19 CNS
U251 CNS = system: U251 CNS
PC-3 prostate = system: PC-3 prostate
SK-MEL-5 melanoma = system: SK-MEL-5 melanoma
UACC-62 melanoma = system: UACC-62 melanoma
LOX IMVI melanoma = system: LOX IMVI melanoma
SK-MEL-28 melanoma = system: SK-MEL-28 melanoma

Measured: growth

CC(C)n1cnc2c(Nc3cccc(Cl)c3)nc(N[C@H]3CCCC[C@@H]3N)nc21
inactive: DU-145 prostate 49.7% | K-562 leukemia 35.5% | MALME-3M melanoma 45.5% | MDA-MB-231 breast 32.6% | RXF 393 renal 53.2% | SF-268 CNS 46.5% | SF-295 CNS 76.3% | SF-539 CNS 71.3% | UACC-257 melanoma 64.1% | M14 melanoma 40.9% | HCT-15 colon 58.1% | HT29 colon 11.3% | SNB-75 CNS 32.8% | SNB-19 CNS 59.7% | U251 CNS 57.3% | PC-3 prostate 54.3% | SK-MEL-5 melanoma 53.3% | UACC-62 melanoma 68.3% | LOX IMVI melanoma 45.2% | SK-MEL-28 melanoma 61.7%

C=C1C(=O)O[C@H]2[C@H]1CC/C(COC(=O)NCCOCCOCC(=O)Nc1ccc(OC)c(C(N)=O)c1O)=C\CC[C@@]1(C)O[C@@H]21
active: RXF 393 renal -9.54%
inactive: DU-145 prostate 76.9% | K-562 leukemia 25.6% | MALME-3M melanoma 62.1% | MDA-MB-231 breast 52% | SF-268 CNS 81.9% | SF-295 CNS 97.7% | SF-539 CNS 37% | UACC-257 melanoma 57.1% | M14 melanoma 60.4% | HCT-15 colon 85.4% | HT29 colon 37.2% | SNB-75 CNS 80.1% | SNB-19 CNS 77.8% | U251 CNS 70.5% | PC-3 prostate 51.4% | SK-MEL-5 melanoma 84.9% | UACC-62 melanoma 44.4% | LOX IMVI melanoma 57.2% | SK-MEL-28 melanoma 47.1%

COc1ccccc1/C=C1\Oc2cc(OCCN3CCC(Cc4ccccc4)CC3)ccc2C1=O
inactive: DU-145 prostate 102% | K-562 leukemia 27.6% | MALME-3M melanoma 76.8% | MDA-MB-231 breast 90.3% | RXF 393 renal 69.9% | SF-268 CNS 84.4% | SF-295 CNS 96.6% | SF-539 CNS 93.8% | UACC-257 melanoma 95.1% | M14 melanoma 65.9% | HCT-15 colon 52.5% | HT29 colon 31.2% | SNB-75 CNS 83.6% | SNB-19 CNS 90.8% | U251 CNS 78.2% | PC-3 prostate 81.8% | SK-MEL-5 melanoma 90.9% | UACC-62 melanoma 92.1% | LOX IMVI melanoma 70.7% | SK-MEL-28 melanoma 87.5%

O=CN(SSN(C=O)C1CCCCC1)C1CCCCC1
inactive: DU-145 prostate 115% | K-562 leukemia 52.3% | MALME-3M melanoma 73.9% | MDA-MB-231 breast 102% | RXF 393 renal 12.4% | SF-268 CNS 103% | SF-295 CNS 105% | SF-539 CNS 102% | UACC-257 melanoma 124% | M14 melanoma 92.7% | HCT-15 colon 109% | HT29 colon 108% | SNB-75 CNS 109% | SNB-19 CNS 99.9% | U251 CNS 109% | PC-3 prostate 103% | SK-MEL-5 melanoma 119% | UACC-62 melanoma 85.5% | LOX IMVI melanoma 96.8% | SK-MEL-28 melanoma 116%

Cc1ccc(/C=C(\C#N)n2nc3cccc(F)c3n2)cc1
inactive: DU-145 prostate 97.8% | K-562 leukemia 80.5% | MALME-3M melanoma 93% | MDA-MB-231 breast 98.3% | RXF 393 renal 89.7% | SF-268 CNS 93.4% | SF-295 CNS 92.8% | SF-539 CNS 92.6% | UACC-257 melanoma 97.7% | M14 melanoma 98.2% | HCT-15 colon 82.6% | HT29 colon 114% | SNB-75 CNS 74.7% | SNB-19 CNS 96.6% | U251 CNS 86.3% | PC-3 prostate 102% | SK-MEL-5 melanoma 89.9% | UACC-62 melanoma 83.7% | LOX IMVI melanoma 86.2% | SK-MEL-28 melanoma 96.2%

COc1cc(/C=C/c2ccccc2)cc(OC)c1
inactive: DU-145 prostate 94.3% | K-562 leukemia 93% | MALME-3M melanoma 105% | MDA-MB-231 breast 91% | RXF 393 renal 118% | SF-268 CNS 92.7% | SF-295 CNS 95.7% | SF-539 CNS 93.1% | UACC-257 melanoma 103% | M14 melanoma 101% | HCT-15 colon 91% | HT29 colon 90.4% | SNB-75 CNS 93.1% | SNB-19 CNS 98.7% | U251 CNS 84.1% | PC-3 prostate 94.6% | SK-MEL-5 melanoma 96.5% | UACC-62 melanoma 83.4% | LOX IMVI melanoma 84.8% | SK-MEL-28 melanoma 111%

Nc1nc(-c2cccc3ccccc23)cc2ccccc12
inactive: MALME-3M melanoma 82.2% | MDA-MB-231 breast 20.7% | SF-268 CNS 23.7% | UACC-257 melanoma 56.6% | SNB-19 CNS 12% | U251 CNS 16.3% | PC-3 prostate 20.5% | SK-MEL-5 melanoma 11% | UACC-62 melanoma 23.5% | LOX IMVI melanoma 20.9% | SK-MEL-28 melanoma 48.2%
active: DU-145 prostate 7.32% | K-562 leukemia -43.8% | RXF 393 renal -4.3% | SF-295 CNS -50.2% | SF-539 CNS -35.9% | M14 melanoma -29.5% | HCT-15 colon 3.98% | HT29 colon 1.11% | SNB-75 CNS 7.16%

Cc1ccc(C(=O)NN2C(=O)CSC2c2cccc([N+](=O)[O-])c2)cn1 (stereo not given)
inactive: DU-145 prostate 107% | K-562 leukemia 98.9% | MALME-3M melanoma 111% | MDA-MB-231 breast 96.6% | RXF 393 renal 82.8% | SF-268 CNS 104% | SF-295 CNS 99.4% | SF-539 CNS 106% | UACC-257 melanoma 75.8% | M14 melanoma 96.4% | HCT-15 colon 109% | HT29 colon 104% | SNB-75 CNS 84.6% | SNB-19 CNS 93.2% | U251 CNS 95.6% | PC-3 prostate 86.6% | SK-MEL-5 melanoma 104% | UACC-62 melanoma 98.1% | LOX IMVI melanoma 90% | SK-MEL-28 melanoma 124%
